± gives the standard deviation.
What follows are sequences tested on EfPiwi piRISC loaded with L1MC piRNA (26 nt) (assay: pre-steady-state target cleavage rate (min^-1); auxiliary factor: none (no Gtsf1); guide: L1MC piRNA 5'p-UAACUAAAUACUAUGCAAGCUGUAGG; MIWI and MILI are mouse PIWI proteins and EfPiwi is from a freshwater sponge; tags in brackets are library labels; higher = faster piRNA-guided slicing of the target).
Description: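 Cleave-'n-Seq: a library of target RNAs (target site in constant flanks) at […] was incubated with 1 nM active freshwater sponge Ephydatia fluviatilis Piwi piRISC (synthetic 5'-monophosphorylated piRNA guide) with or without 500 nM EmGtsf1 at 33 °C for 1 min to 16 h. Uncleaved targets were sequenced and the pooled three trials fitted to a burst-and-steady-state model to give the pre-steady-state cleavage rate (min^-1). Sequence is the target site only. Fits with R² ≤ 0 are excluded.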

pre-steady-state target cleavage rate, 0.0124 ± 0.0079:
UCCUGGAUGAGCUUGCAUAGUAGUUUAGUUA

pre-steady-state target cleavage rate, 0.00759 ± 0.0041:
UCCUGGAUCAGCUUGCAUAGUAUUAUAGUUA

pre-steady-state target cleavage rate, 0.0179 ± 0.0092:
UCCUGGAUCAGCUUGCAUAGUAUGUAGUUA

pre-steady-state target cleavage rate, 0.00791 ± 0.0048:
UCCUGGAACAGCUUGCAUCGUAUUUAGUUA

pre-steady-state target cleavage rate, < 0.0001:
UCCUCCUACAGCUUGCAUUCUAUUUUCAAA, UCCUGCUACAGCUUGCAAUCUAUUUUCAAA, UCCUGGAUGAGCUUGGAUUGUAUUUAGUUA, UCCUGGAUGUCGAACGAAGUAUUUAGUUA, UCCUCCUACAGGAAGCAUAGUAUUUACAAA, UCCUGGAUGUCGAACGUAAGUAUUUAGUCA, UCCUGGAUGUCGAACGUAAUGUAUUUAGUUA, UCCUGGAUGUCGAACGAAAGUUUUUAGUUA, UCCUGGAUGUCGUUGCAUGUAUUUAGUUA, UCCUGGAUGUCGUUCAUAGUAUUUAGUUA, UCCUCCUACACCUUCCAUAGUAUUUAGUUA, UCCUGGAUGUCGAACGUAAGAUUUAGUUA, UCCUGGAACAGCUUGCAUAGUAUUAUGAAA, UCCUGGAUGUCGAAGCAUAGUAUAAUCAAA [g8:g16:cont:t1A], UCCUGGAUGUCGUUACAUAGUAUUUAGUUA, UCCUGGAUGUCGAACGUAAGUAUUUAUUA, UCCUGGAUGUCCUUGCAUAGUAAUUACUUA, UCCUGGAUGUCGUUGCAUAGUAUUUAGCUA, UCCUGGAACAGCUUCCAUAGUAUUAAGUUA, UCCUGGAUGUCGAACGUAUGUAUUUAGUAA, UCCUGGAUGUCGAACGAUAUAUUUAGUUA, UCCUGGAUGUCCUUGCAUACAAUUUAGUUA, UCCUGGAUGUCGAUGCAUAGUAUUCAGUUA, UCCUGGAUGUCGAAGCAUAGUUUUUAGAUA, UCCUGGAUGUCCUUGCAUACUAUUUAGAUA, UCCUGGAUGUCGAUGCACAGUAUUUAGUUA, UCCUGGAUGUCGAACCAUUGUAUUUAGUUA, UCCUGGAUGUCGAAGGAUAGUAUUUUGUUA, UCCUGGAUGUCCUUGCAUAAGUAUUUAGUUA, UCCUGGUACAGCUUGCAUAGAAUUUACUUA

pre-steady-state target cleavage rate, 0.00468 ± 0.0038:
UCCUGGAUCAGCUUGCAUAGUACUUUAGUUA

pre-steady-state target cleavage rate, 0.00696 ± 0.0045:
UCCUGGAUCAGCUUGCAUAGUGUUUAGUUA

pre-steady-state target cleavage rate, 0.00878 ± 0.005:
UCCUGGAAGAGCUUGCUUAGUAUUUAGUUA

pre-steady-state target cleavage rate, 0.00448 ± 0.0039:
UCCUGGAUGAGCUUGCAUAGUACUUAGUUA

pre-steady-state target cleavage rate, 0.00821 ± 0.0047:
UCCUGGAUGUGCUUGCAUAGUCUUUAGUUA

pre-steady-state target cleavage rate, 0.00427 ± 0.0042:
UCCUGGAUGUGCUUGCGUAGUAUUUAGUUA

Source: the supplement of paper PMC10338343
